Results on 30 sequences are retold here after PubChem BioAssay AID1508600 (Functional Genomics Laboratory (NCATS/FGL), 2020).

Screen size: about 53,000 sequences; about 3,700 (7%) were called active. The entries come from a sample that favours actives as a whole. A number with no mark means an inactive call.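 The calls were made as follows: active = gene knockdowns whose robust z-score for IL-1 alpha signal is at least 2 or at most -2, so actives lie on both sides; inactive = the rest.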

The experiment is described as follows: Components of the Cytosolic LPS Sensing Pathway: Gene Identification via Genome-wide siRNA Screen.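 Also: robust z of the log signal after scaling to non-targeting control siRNA wells of the plate.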 The note with it: RAW264.7 macrophages, IL-1a HTRF, actives lie on both sides, screened at 100 nM (by protocol), cells primed 5 h with Pam3CSK4 first. Summed up: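 Three distinct siRNAs per gene were tested singly at 100 nM in RAW264.7 macrophages. Following Pam3CSK4 priming and 24 hour LipidA transfection, IL-1a secretion was read by HTRF.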
For GCUGAUCCUCUCCCUUCAUTT against Tas2r131, the z-score is -0.463.

For the sequence GGUUUCAUUUUUCGAGGAGTT against Cit, the z-score is -0.269. As to GAGAUGUCCGAAAUGCCAATT against Smco4, the z-score is 1.73. Regarding GGACAUUGACGCAUAGGGATT against Arsa, the z-score is -0.232. GGAACAGAUAACAUUAUGGTT against Cpeb3: the z-score is 2.79 (active). For CCAUUGCAUAUUUAGUAGCTT against Sox11 the value was -0.765; for GCGGUCUGUGGUCUUAAAUTT against She, -0.449.

With GGAUGUGACGCACACAUGUTT against Cdip1, the z-score was 1.11. On to CCAUCCCGUUCACUAGAGATT against Mypn, for which the z-score is -1.73.

Turning to GGCUUGUGAAUGGAAAUAATT against Hsp90aa1, the z-score was -0.416. On to “GGAAAGAGCAAACAGUUCCTT against Il1f6”, for which the z-score is -2.09 (active). For the sequence AGGGCACAAAAGGUGACAATT against Rph3al, the z-score is -0.887. With CCUGUUGAGUACUGUGCUGTT against Olfr987 the figure was -0.437; with GGACCAUCUCUUUGAUUGGTT against Olfr424, -1.12.

On to GGACCCUUAGGAAAUGUGCTT against S100a10, for which the z-score was -1.13. For GGAGCAUUUUAUUCAGAUGTT against Rad23b, the z-score is 2.22 (active). For the sequence GGAUAUUGAUGUUUCAAGUTT against Neo1, the z-score is -0.241. With GGACAGUGUAGUCAAAAAATT against Cx3cr1, the z-score was 0.149. For AGUCUUCACGUUUCAUUUATT against Olfr1195, the z-score is 0.32. On to “GCAGAAGCCUGUGGGAUCUTT against Tex43”, for which the z-score was -0.102. Turning to GGAAAAGGUGGCCUACACATT against Rhox11, the z-score was -1.7.

For the sequence GCACUGAUGUAAGGUAACCTT against Prdm4, the z-score is 2.48 (active). For the sequence GCAGGCAUCGUGUUUACCATT against Cdh20, the z-score was 1.86.

Consider GGACUGUAUGUGGAAUGGCTT against Bmyc, for which the z-score is -0.46. On to GGUGUCAGGAUUUUAUAACTT against Etfbkmt, for which the z-score was -0.182. Consider GGCGUGCGAUAACACGCAATT against Med18, for which the z-score was 1.05. With CGAUGCUAGAGAUUAAUCATT against Rdh10 the figure was -0.0597; with GCCCUCCAACCUCGAUAACTT against Shisa7, 2.9 (active). Take GGCCAGAACUACGAAGCCATT against Capn12: the z-score was 0.981. GUUUGUCUAGCUUCAGAUGTT against Rims4: the z-score was 1.78.
